# According to PubChem BioAssay AID1159580 (chemical genetic matrix, 2015):
# Out of some 5,500 compounds screened, about 2,000 (36%) were called active. Roughly 18% stayed inconclusive and do not appear here. This is one part of the list. Unmarked numbers belong to inactive results. Cut-off read from the data, not from the text of the source: active = normalized growth mostly below about 0.91 (no sharp cut-off); inconclusive = no clear call, values can overlap the other calls; inactive = mostly above about 0.92.
# Experiment: chemical genetic growth profiling, strain panel (AID 1159580);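 note: tested at 20 µM; growth read once vehicle control cultures reached saturation at 30 °C; 1 = growth at the plate median or of vehicle wells; lower values mean less growth of the strain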
# Conditions: S. cerevisiae deletion strains, growth OD
smiles,measurement,setting,value
CC1(C)O[C@@H]2CC3C4CCC5=CC(=O)C=C[C@]5(C)C4[C@@H](O)C[C@]3(C)[C@]2(C(=O)CO)O1 (some centres not stated),normalized growth,"locus YAL021C, strain ccr4, active compounds read low",1.01
same,normalized growth,"locus YAL026C, strain drs2, active compounds read low",1.01
same,normalized growth,"locus YAL030W, strain snc1, active compounds read low",1.01
same,normalized growth,"locus YBL061C, strain skt5, active compounds read low",1
same,normalized growth,"locus YBR009C, strain hhf1, active compounds read low",1.01
same,normalized growth,"locus YBR023C, strain chs3, active compounds read low",1
same,normalized growth,"locus YBR171W, strain sec66, active compounds read low",0.994
same,normalized growth,"locus YBR231C, strain swc5, active compounds read low",1.01
same,normalized growth,"locus YBR279W, strain paf1, active compounds read low",1.01
same,normalized growth,"locus YCL011C, strain gbp2, active compounds read low",1
same,normalized growth,"locus YCL016C, strain dcc1, active compounds read low",1.01
same,normalized growth,"locus YCL061C, strain MRC1, active compounds read low",0.999
same,normalized growth,"locus YCL069W, strain vba3, active compounds read low",0.995
same,normalized growth,"locus YCR088W, strain abp1, active compounds read low",0.993
same,normalized growth,"locus YDL005C, strain med2, active compounds read low",0.999
same,normalized growth,"locus YDL040C, strain nat1, active compounds read low",1
same,normalized growth,"locus YDR001C, strain nth1, active compounds read low",0.999
same,normalized growth,"locus YDR069C, strain doa4, active compounds read low",1
same,normalized growth,"locus YDR137W, strain rgp1, active compounds read low",0.998
same,normalized growth,"locus YDR159W, strain sac3, active compounds read low",1.02
same,normalized growth,"locus YDR195W, strain ref2",1
same,normalized growth,"locus YDR297W, strain sur2, active compounds read low",1
same,normalized growth,"locus YDR334W, strain swr1, active compounds read low",1.01
same,normalized growth,"locus YDR335W, strain msn5, active compounds read low",1.01
same,normalized growth,"locus YDR392W, strain spt3, active compounds read low",0.983
same,normalized growth,"locus YEL003W, strain gim4, active compounds read low",1.01
same,normalized growth,"locus YEL037C, strain rad23, active compounds read low",0.994
same,normalized growth,"locus YEL061C, strain CIN8 (second series), active compounds read low",1
same,normalized growth,"locus YER015W, strain faa2, active compounds read low",1.01
same,normalized growth,"locus YER016W, strain bim1, active compounds read low",0.995
same,normalized growth,"locus YER111C, strain swi4, active compounds read low",1
same,normalized growth,"locus YER155C, strain BEM2 (second series), active compounds read low",0.984
same,normalized growth,"locus YFR010W, strain ubp6, active compounds read low",0.996
same,normalized growth,"locus YGL167C, strain pmr1, active compounds read low",1.01
same,normalized growth,"locus YGL173C, strain kem1, active compounds read low",1.01
same,normalized growth,"locus YGL227W, strain vid30, active compounds read low",0.998
same,normalized growth,"locus YGL240W, strain doc1, active compounds read low",1.01
same,normalized growth,"locus YGL253W, strain hxk2, active compounds read low",1
same,normalized growth,"locus YHR013C, strain ard1, active compounds read low",1.02
same,normalized growth,"locus YHR027C, strain rpn1, active compounds read low",1.01
same,normalized growth,"locus YHR030C, strain SLT2, active compounds read low",0.988
same,normalized growth,"locus YHR079C, strain IRE1, active compounds read low",0.974
same,normalized growth,"locus YHR142W, strain chs7, active compounds read low",1.01
same,normalized growth,"locus YJL092W, strain hpr5, active compounds read low",0.997
same,normalized growth,"locus YJL095W, strain BCK1 (second series), active compounds read low",1.01
same,normalized growth,"locus YJL095W, strain BCK1, active compounds read low",0.985
same,normalized growth,"locus YJL115W, strain asf1, active compounds read low",1
same,normalized growth,"locus YJL129C, strain trk1, active compounds read low",1.03
same,normalized growth,"locus YJL154C, strain vps35, active compounds read low",0.996
same,normalized growth,"locus YJL164C, strain tpk1, active compounds read low",1.01
same,normalized growth,"locus YJL166W, strain qcr8, active compounds read low",1.01
same,normalized growth,"locus YJL187C, strain SWE1, active compounds read low",1
same,normalized growth,"locus YJR066W, strain TOR1, active compounds read low",0.95
same,normalized growth,"locus YKL160W, strain elf1, active compounds read low",1.02
same,normalized growth,"locus YKR026C, strain gcn3, active compounds read low",0.982
same,normalized growth,"locus YKR091W, strain srl3, active compounds read low",1.01
same,normalized growth,"locus YLL001W, strain dnm1, active compounds read low",1
same,normalized growth,"locus YLL026W, active compounds read low",1
same,normalized growth,"locus YLL041C, strain sdh2, active compounds read low",1
same,normalized growth,"locus YLR027C, strain aat2, active compounds read low",1.01
same,normalized growth,"locus YLR113W, strain HOG1, active compounds read low",0.963
same,normalized growth,"locus YLR221C, strain rsa3, active compounds read low",1.01
same,normalized growth,"locus YLR258W, strain gsy2, active compounds read low",1
same,normalized growth,"locus YLR262C, strain YPT6 (second series), active compounds read low",1.01
same,normalized growth,"locus YLR320W, strain mms22, active compounds read low",1.01
same,normalized growth,"locus YLR342W, strain FKS1, active compounds read low",1.02
same,normalized growth,"locus YLR357W, strain rsc2, active compounds read low",0.976
same,normalized growth,"locus YLR370C, strain arc18, active compounds read low",1.01
same,normalized growth,"locus YLR384C, strain iki3, active compounds read low",1.01
same,normalized growth,"locus YML120C, strain ndi1, active compounds read low",1.01
same,normalized growth,"locus YMR058W, strain fet3, active compounds read low",1.02
same,normalized growth,"locus YMR125W, strain sto1, active compounds read low",0.992
same,normalized growth,"locus YMR129W, active compounds read low",1.01
same,normalized growth,"locus YMR205C, strain PFK2, active compounds read low",0.978
same,normalized growth,"locus YMR231W, strain pep5, active compounds read low",1
same,normalized growth,"locus YNL071W, strain lat1, active compounds read low",0.998
same,normalized growth,"locus YNL183C, strain NPR1, active compounds read low",0.918
same,normalized growth,"locus YNL209W, strain ssb2, active compounds read low",1.02
same,normalized growth,"locus YNL248C, strain rpa49, active compounds read low",1.01
same,normalized growth,"locus YNL322C, strain KRE1 (second series), active compounds read low",0.998
same,normalized growth,"locus YNR049C, strain mso1, active compounds read low",1.01
same,normalized growth,"locus YOR001W, strain rrp6, active compounds read low",1.01
same,normalized growth,"locus YOR070C, strain gyp1, active compounds read low",1
same,normalized growth,"locus YOR080W, strain dia2, active compounds read low",1
same,normalized growth,"locus YOR083W, strain WHI5, active compounds read low",1.02
same,normalized growth,"locus YOR106W, strain vam3, active compounds read low",1
same,normalized growth,"locus YOR231W, strain MKK1, active compounds read low",0.983
same,normalized growth,"locus YOR265W, strain rbl2, active compounds read low",1.01
same,normalized growth,"locus YOR270C, strain vph1, active compounds read low",1.03
same,normalized growth,"locus YOR290C, strain snf2, active compounds read low",1.01
same,normalized growth,"locus YPL051W, strain arl3, active compounds read low",1
same,normalized growth,"locus YPL078C, strain atp4, active compounds read low",0.995
same,normalized growth,"locus YPL106C, strain sse1, active compounds read low",0.998
same,normalized growth,"locus YPL240C, strain hsp82, active compounds read low",1
same,normalized growth,"locus YPL256C, strain CLN2, active compounds read low",0.996
C=CCN1CCc2cccc3c2[C@H]1Cc1ccc(O)c(O)c1-3,normalized growth,"locus YAL040C, strain CLN3, active compounds read low",0.942
same,normalized growth,"locus YCL061C, strain MRC1 (second series), active compounds read low",0.481 (active)
same,normalized growth,"locus YDR363W, strain ESC2, active compounds read low",0.516 (active)
same,normalized growth,"locus YER002W, strain NOP16, active compounds read low",0.976
same,normalized growth,"locus YGR078C, strain PAC10, active compounds read low",0.979
same,normalized growth,"locus YJR075W, strain HOC1, active compounds read low",0.199 (active)
same,normalized growth,"locus YNL128W, strain TEP1, active compounds read low",0.888 (active)
same,normalized growth,"locus YNL175C, strain NOP13, active compounds read low",0.966
same,normalized growth,"locus YNL197C, strain WHI3, active compounds read low",0.961
same,normalized growth,"locus YNL224C, strain SQS1, active compounds read low",0.985
same,normalized growth,"locus YNL322C, strain KRE1, active compounds read low",0.152 (active)
same,normalized growth,"locus YOR083W, strain WHI5 (second series), active compounds read low",0.712 (active)
